Nine compounds from PubChem BioAssay (NCI) can be followed below.

This is part of a sample that, as a whole, favours compounds with a hit. Of some 79,000 tested, about 15% had one in any assay. Unmarked numbers belong to inactive results. Active and inactive are the calls of the source. Rule as the data show it: active = growth inhibition above about 70%; inactive = the rest.

Experiment [1] can be described thus: NCI Yeast Anticancer Drug Screen. Data for the rad50 strain (AID 155).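 Also: 0% = growth of vehicle-only cultures of the same strain.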 Conditions: S. cerevisiae rad50 strain growth inhibition, stronger effect = higher value. In short, it runs like this:
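A DNA repair-deficient yeast mutant serves as the test organism; compound-induced growth inhibition is calculated against vehicle-treated cells.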

A short description of experiment [2]: NCI Yeast Anticancer Drug Screen. Data for the mec2-1 strain (AID 157). Conditions: S. cerevisiae mec2-1 strain, stronger effect = higher value. The essentials: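 Strain: mec2-1 (DNA repair/cell cycle alteration). Compound exposure, then growth measured; inhibition expressed relative to vehicle.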
Experiment [3] can be described thus: NCI Yeast Anticancer Drug Screen. Data for the sgs1 mgt1 strain (AID 161).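 Also: 0% = growth of cultures given vehicle only.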 Conditions: S. cerevisiae sgs1 mgt1 strain, stronger effect = higher value. In short, it runs like this: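 Read-out: growth inhibition vs vehicle controls. Cells: mutant yeast strain deficient in DNA damage repair.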
A short description of experiment [4]: NCI Yeast Anticancer Drug Screen. Data for the cln2 rad14 strain (AID 165).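 Also: 0% = growth equal to vehicle treated cultures.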 Conditions: S. cerevisiae cln2 rad14 strain, stronger effect = higher value. The essentials: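 Compounds are applied to the cln2 rad14 yeast strain, and growth is then compared with that of vehicle-treated cultures to give inhibition.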
Experiment [5] can be described thus: NCI Yeast Anticancer Drug Screen. Data for the bub3 strain (AID 167). Conditions: S. cerevisiae bub3 mutant strain, stronger effect = higher value. In short, it runs like this:
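Inhibition values come from growth of compound-treated mutant yeast normalised to vehicle-treated controls.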

A short description of experiment [6]: NCI Yeast Anticancer Drug Screen. Data for the mlh1 rad18 strain (AID 175). Conditions: S. cerevisiae mlh1 rad18 strain growth inhibition, stronger effect = higher value. In short, it runs like this: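 Read-out is yeast growth inhibition, calculated against vehicle-only controls. The compound was applied to a strain engineered with DNA damage repair alterations.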
[7] abbreviates: at 5.0 µM (retest, dose inferred, filed as 0.5).
The mark [8] stands for this setting: at 50.0 µM (retest, dose inferred, filed as 5.0).

Consider `CC(=O)Nc1ccc(/S(=N\S(=O)(=O)c2ccc(C)cc2)c2ccc(NC(C)=O)cn2)cc1` (configuration not stated), for which the growth inhibition is 0% in experiment [1] (setting [7]); 6% in experiment [1] (setting [8]); 37% in experiment [1] (at 50.0 µM); -2% in experiment [2] (setting [7]); 1% in experiment [2] (setting [8]); 4.8% in experiment [2] (at 50.0 µM). The growth inhibition was 0% in experiment [3] (setting [7]); 4% in experiment [3] (setting [8]); 0.7% in experiment [3] (at 50.0 µM); -8% in experiment [4] (setting [7]); 3% in experiment [4] (setting [8]); 73.3% (active) in experiment [4] (at 50.0 µM). For the same compound, the growth inhibition in experiment [5] (setting [7]) is -3%; in experiment [5] (setting [8]) it was 0%; in experiment [5] (at 50.0 µM), -1.75%; in experiment [6] (setting [7]) it was -2%; in experiment [6] (setting [8]) it was 7%; in experiment [6] (at 50.0 µM) it was -15.1%.

For the compound `N#CCCN(CCCN1CCOCC1)C(=S)Nc1cccc(C(F)(F)F)c1`, the growth inhibition was 34% in experiment [1] (setting [7]); 44% in experiment [1] (setting [8]); 42.9% in experiment [1] (at 50.0 µM); 23% in experiment [2] (setting [7]); 33% in experiment [2] (setting [8]); 35.8% in experiment [2] (at 50.0 µM). Moreover, the growth inhibition in experiment [3] (setting [7]) is 41%; in experiment [3] (setting [8]), 37%; in experiment [3] (at 50.0 µM) it was 71.1% (active); in experiment [4] (setting [7]), 41%; in experiment [4] (setting [8]) it was 60%; in experiment [4] (at 50.0 µM), 59.5%. In addition, the growth inhibition is 49% in experiment [5] (setting [7]); 58% in experiment [5] (setting [8]); 49.8% in experiment [5] (at 50.0 µM); 48% in experiment [6] (setting [7]); 61% in experiment [6] (setting [8]); 36% in experiment [6] (at 50.0 µM).

`O=C(CC(c1ccccc1Cl)C(C(=O)O)c1ccccc1)c1ccccc1` (configuration not stated): the growth inhibition is 4% in experiment [1] (setting [7]); 72% (active) in experiment [1] (setting [8]); 81% (active) in experiment [1] (at 50.0 µM); 4% in experiment [2] (setting [7]); 71% (active) in experiment [2] (setting [8]); 71.7% (active) in experiment [2] (at 50.0 µM). The growth inhibition in experiment [3] (setting [7]) was 6%; in experiment [3] (setting [8]), 72% (active); in experiment [3] (at 50.0 µM), 92.5% (active); in experiment [4] (setting [7]), 6%; in experiment [4] (setting [8]) it was 83% (active); in experiment [4] (at 50.0 µM), 91.5% (active). In addition, the growth inhibition in experiment [5] (setting [7]) was -4%; in experiment [5] (setting [8]), 67%; in experiment [5] (at 50.0 µM) it was 43.6%; in experiment [6] (setting [7]), -1%; in experiment [6] (setting [8]), 78% (active); in experiment [6] (at 50.0 µM) it was 92.1% (active).

For `CSC(=S)NNC(C)c1nccc2ccccc12` (configuration not stated), the growth inhibition was 23% in experiment [1] (setting [7]); 97% (active) in experiment [1] (setting [8]); 97.8% (active) in experiment [1] (at 50.0 µM); -3% in experiment [2] (setting [7]); 98% (active) in experiment [2] (setting [8]); 98.8% (active) in experiment [2] (at 50.0 µM). For the same compound, the growth inhibition in experiment [3] (setting [7]) is 29%; in experiment [3] (setting [8]), 97% (active); in experiment [3] (at 50.0 µM) it was 98.8% (active); in experiment [4] (setting [7]), -8%; in experiment [4] (setting [8]), 97% (active); in experiment [4] (at 50.0 µM), 97.8% (active). For the same compound, the growth inhibition in experiment [5] (setting [7]) was -7%; in experiment [5] (setting [8]), 97% (active); in experiment [5] (at 50.0 µM) it was 98.2% (active); in experiment [6] (setting [7]), 2%; in experiment [6] (setting [8]) it was 97% (active); in experiment [6] (at 50.0 µM) it was 98.8% (active).

As for `C[C@H](CCC(=O)O)[C@H]1CC[C@H]2[C@@H]3[C@@H](O)C[C@@H]4C[C@H](O)CC[C@]4(C)[C@H]3CC[C@]12C`, the growth inhibition is 14% in experiment [1] (setting [7]); 97% (active) in experiment [1] (setting [8]); 79.9% (active) in experiment [1] (at 50.0 µM); 7% in experiment [2] (setting [7]); 96% (active) in experiment [2] (setting [8]); 99% (active) in experiment [2] (at 50.0 µM). The growth inhibition in experiment [3] (setting [7]) is 19%; in experiment [3] (setting [8]) it was 99% (active); in experiment [3] (at 50.0 µM), 81.3% (active); in experiment [4] (setting [7]) it was -1%; in experiment [4] (setting [8]), 97% (active); in experiment [4] (at 50.0 µM), 76.5% (active). Besides, the growth inhibition in experiment [5] (setting [7]) is 21%; in experiment [5] (setting [8]), 99% (active); in experiment [5] (at 50.0 µM) it was 98.5% (active); in experiment [6] (setting [7]), 12%; in experiment [6] (setting [8]), 99% (active); in experiment [6] (at 50.0 µM) it was 88.7% (active).

For `COc1ccccc1NC(=O)CC(=O)N1N=C(C)C(N=Nc2ccc(C(=O)O)cc2)C1=O` (configuration not stated), the growth inhibition was 2% in experiment [1] (setting [7]); -1% in experiment [1] (setting [8]); 0% in experiment [1] (at 50.0 µM); 0% in experiment [2] (setting [7]); -2% in experiment [2] (setting [8]); -4% in experiment [2] (at 50.0 µM). In addition, the growth inhibition in experiment [3] (setting [7]) was -4%; in experiment [3] (setting [8]) it was -20%; in experiment [3] (at 50.0 µM) it was 2.65%; in experiment [4] (setting [7]) it was -2%; in experiment [4] (setting [8]), 7%; in experiment [4] (at 50.0 µM) it was 27.9%. The growth inhibition in experiment [5] (setting [7]) is 1%; in experiment [5] (setting [8]), 16%; in experiment [5] (at 50.0 µM), -1.05%; in experiment [6] (setting [7]), 1%; in experiment [6] (setting [8]), 1%; in experiment [6] (at 50.0 µM) it was 2.3%.

With `Cc1c(CC=C(c2ccccc2)c2ccccc2)cccc1C[N+](C)(C)C`, the growth inhibition was 95% (active) in experiment [1] (setting [7]); 73% (active) in experiment [1] (setting [8]); 90.7% (active) in experiment [1] (at 50.0 µM); 78% (active) in experiment [2] (setting [7]); 34% in experiment [2] (setting [8]); 62.8% in experiment [2] (at 50.0 µM). Moreover, the growth inhibition was 99% (active) in experiment [3] (setting [7]); 98% (active) in experiment [3] (setting [8]); 99% (active) in experiment [3] (at 50.0 µM); 2% in experiment [4] (setting [7]); 61% in experiment [4] (setting [8]); 48.1% in experiment [4] (at 50.0 µM). The growth inhibition was 25% in experiment [5] (setting [7]); 72% (active) in experiment [5] (setting [8]); 80.2% (active) in experiment [5] (at 50.0 µM); 95% (active) in experiment [6] (setting [7]); 98% (active) in experiment [6] (setting [8]); 98.2% (active) in experiment [6] (at 50.0 µM).

In the case of `Cc1ccc(O)c(C(c2cccc(C(c3cc(C)ccc3O)c3cc(C)ccc3O)c2)c2cc(C)ccc2O)c1`, the growth inhibition in experiment [1] (setting [7]) is 66%; in experiment [1] (setting [8]), 94% (active); in experiment [1] (at 50.0 µM), 95.5% (active); in experiment [2] (setting [7]), 54%; in experiment [2] (setting [8]) it was 97% (active); in experiment [2] (at 50.0 µM), 95.4% (active). Besides, the growth inhibition is 31% in experiment [3] (setting [7]); 97% (active) in experiment [3] (setting [8]); 95% (active) in experiment [3] (at 50.0 µM); 66% in experiment [4] (setting [7]); 96% (active) in experiment [4] (setting [8]); 91.6% (active) in experiment [4] (at 50.0 µM). Further, the growth inhibition in experiment [5] (setting [7]) is 72% (active); in experiment [5] (setting [8]), 96% (active); in experiment [5] (at 50.0 µM), 95.7% (active); in experiment [6] (setting [7]), 78% (active); in experiment [6] (setting [8]), 96% (active); in experiment [6] (at 50.0 µM) it was 95.8% (active).

As for `CC(C)(CN1CCCCC1)C(=O)/C=C/c1ccc(Cl)c(Cl)c1`, the growth inhibition in experiment [1] (setting [7]) is 60%; in experiment [1] (setting [8]) it was 97% (active); in experiment [1] (at 50.0 µM), 93.3% (active); in experiment [2] (setting [7]) it was 27%; in experiment [2] (setting [8]), 98% (active); in experiment [2] (at 50.0 µM), 94.7% (active). Besides, the growth inhibition in experiment [3] (setting [7]) is 31%; in experiment [3] (setting [8]) it was 96% (active); in experiment [3] (at 50.0 µM), 93.2% (active); in experiment [4] (setting [7]), 28%; in experiment [4] (setting [8]), 96% (active); in experiment [4] (at 50.0 µM), 91.8% (active). Moreover, the growth inhibition in experiment [5] (setting [7]) was 47%; in experiment [5] (setting [8]), 96% (active); in experiment [5] (at 50.0 µM) it was 92.9% (active); in experiment [6] (setting [7]) it was 52%; in experiment [6] (setting [8]) it was 97% (active); in experiment [6] (at 50.0 µM) it was 92.7% (active).
